Data: PubChem BioAssay
A number with no mark means an inactive call.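 The calls were made as follows, unless noted: active = at least 20% inhibition of 6-phosphogluconate dehydrogenase activity; inactive = the rest.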

Assays:
[1] = target: 6-phosphogluconate dehydrogenase, decarboxylating (Homo sapiens) (UniProt P52209); test: 6PGD enzyme inhibitors, primary screen, biochemical, human, recombinant enzyme, NADPH absorbance (AID 1159550); details: recombinant 6PGD, NADPH absorbance 341 nm; at 10 µM; stronger effect = higher value
6-phosphogluconate dehydrogenase, decarboxylating (Homo sapiens), sequence (P52209 whole entry, looked up, the tested form may be a part): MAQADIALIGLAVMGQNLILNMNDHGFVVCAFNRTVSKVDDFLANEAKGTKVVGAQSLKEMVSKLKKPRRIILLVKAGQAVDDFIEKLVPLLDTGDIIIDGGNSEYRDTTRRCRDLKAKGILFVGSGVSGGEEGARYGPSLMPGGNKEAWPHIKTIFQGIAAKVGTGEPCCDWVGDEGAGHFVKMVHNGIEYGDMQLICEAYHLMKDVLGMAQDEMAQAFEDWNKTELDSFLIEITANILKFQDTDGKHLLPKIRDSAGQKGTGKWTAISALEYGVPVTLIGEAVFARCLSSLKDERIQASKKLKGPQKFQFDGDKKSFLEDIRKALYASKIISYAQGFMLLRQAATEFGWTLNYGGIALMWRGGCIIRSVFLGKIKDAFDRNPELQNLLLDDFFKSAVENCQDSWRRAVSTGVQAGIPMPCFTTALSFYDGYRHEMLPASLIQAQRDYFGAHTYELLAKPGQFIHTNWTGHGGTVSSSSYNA

[2] = target: Mitogen-activated protein kinase 7 (Homo sapiens) (UniProt Q13164); test: ERK5 transactivation activators in reporter cells, primary screen, cell-based, HTS (AID 1508626;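 active = luciferase signal above three times the same-plate solvent-only control wells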;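 also: luciferase driven by Gal4-ERK5 fusion binding five Gal4 sites before minimal TATA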); details: HeLa Gal4-ERK5 transactivation, 18 h, at 5 µM, stronger effect = higher value
Mitogen-activated protein kinase 7 (Homo sapiens), sequence (Q13164 whole entry, looked up, the tested form may be a part): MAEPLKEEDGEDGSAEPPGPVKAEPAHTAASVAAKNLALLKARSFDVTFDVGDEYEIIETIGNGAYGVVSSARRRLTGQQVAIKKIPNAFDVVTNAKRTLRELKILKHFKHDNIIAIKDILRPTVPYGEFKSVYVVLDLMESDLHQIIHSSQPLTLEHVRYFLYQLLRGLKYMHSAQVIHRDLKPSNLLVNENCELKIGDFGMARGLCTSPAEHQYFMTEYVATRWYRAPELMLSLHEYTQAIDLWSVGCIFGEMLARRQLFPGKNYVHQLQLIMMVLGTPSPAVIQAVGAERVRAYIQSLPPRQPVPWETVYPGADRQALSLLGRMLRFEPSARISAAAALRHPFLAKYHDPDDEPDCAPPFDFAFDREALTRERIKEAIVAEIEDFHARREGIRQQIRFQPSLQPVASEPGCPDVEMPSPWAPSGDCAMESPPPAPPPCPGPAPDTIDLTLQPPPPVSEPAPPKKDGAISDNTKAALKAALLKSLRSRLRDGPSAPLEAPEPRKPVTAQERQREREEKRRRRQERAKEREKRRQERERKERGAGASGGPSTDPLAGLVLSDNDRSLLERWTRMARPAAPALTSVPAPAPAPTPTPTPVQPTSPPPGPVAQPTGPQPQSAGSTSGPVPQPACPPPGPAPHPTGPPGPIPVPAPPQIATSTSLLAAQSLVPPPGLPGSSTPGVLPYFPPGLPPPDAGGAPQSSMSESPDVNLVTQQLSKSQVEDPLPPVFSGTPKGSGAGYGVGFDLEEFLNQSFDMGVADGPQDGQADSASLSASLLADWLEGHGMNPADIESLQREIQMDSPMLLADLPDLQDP

SMILES	inhibition [1] [%]	luciferase signal [2] [AU]
COc1ccc(-c2cc(=O)c3ccccc3o2)cc1	-3.26	112
C[N+]1(C)C[C@H](O)C[C@H]1C(=O)[O-]	0.213	60
COC(=O)C[C@H]1C(C)(C)[C@@H](OC(C)=O)[C@@H]2CC3C4CC(=O)O[C@@H](c5ccoc5)[C@]4(C)CCC3[C@@]1(C)C2=O (some centres undefined)	7.27	28
COc1cc(C)c(C(=O)Oc2cc(C)c(C(=O)O)c(O)c2C)c(O)c1C=O	2.14	120
C[C@H]1C(=O)CC[C@@H]2[C@]1(C)CC[C@H]1[C@@]2(C)CC[C@@]2(C)[C@@H]3CC(C)(C)CC[C@]3(C)CC[C@]12C	7.58	88
CC1CCC(C(C)C)C(OC(=O)c2ccccc2)C1 (centres undefined)	3.54	48
OC[C@@H](O)[C@@H](O)C(O)[C@H](O)[C@@H](O)CO (some centres undefined)	-5.44	56
O=c1cc(-c2ccc(O)cc2)oc2cc(O[C@@H]3O[C@H](CO)[C@@H](O)[C@H](O)[C@H]3O)cc(O)c12	-5.65	120
C[C@@H]1CC[C@H]2C(C)(C)[C@H]3C[C@@]12CC[C@@]3(C)O	1.71	28
C/C1=C\CCC(=O)C2CC(C)(C)C2CC1 (centres undefined)	-1.45	60
COc1cc(C/C=C/c2ccccc2)c(OC)cc1O	9.29	56
CC1(C)CC[C@]2(C(=O)O)CC[C@]3(C)C(=CC[C@@H]4[C@@]5(C)CC[C@H](O)[C@@](C)(CO)[C@@H]5CC[C@]43C)[C@@H]2C1	-1.09	76
CC(=O)O[C@H]1C[C@@H](OC(C)=O)C(C)(C)[C@@H]2C[C@@H](OC(C)=O)[C@]3(C)[C@H](CC[C@@]4(C)[C@H](c5ccoc5)OC(=O)[C@H]5O[C@@]534)[C@@]12C	-4.75	12
CN1CCCC1c1cccnc1 (centres undefined)	17.4	56
CC(=O)N1CCC[C@H]1C(=O)O	11.4	52
COS(C)(=O)=O	6.76	124

SMILES	inhibition [1] [%]	luciferase signal [2] [AU]
CC1(C)C2CC(=O)O[C@@]3(C)C4=CC(=O)O[C@@H](c5ccoc5)[C@]4(C)CCC3[C@@]2(C)C=C[C@H]1O (some centres undefined)	9.39	20
COc1cc(OC)c2c(c1Cl)O[C@@]1(C(=O)CC(=O)C[C@H]1C)C2=O	4.62	48
CC(=O)OC[C@H]1O[C@@H](Oc2cc(OC(C)=O)c3c(=O)cc(-c4ccc(OC(C)=O)cc4)oc3c2)[C@H](OC(C)=O)[C@@H](OC(C)=O)[C@@H]1OC(C)=O	6.51	80
COC(=O)C[C@H]1C(C)(C)C2(O)OC34CC2C(=O)[C@]1(C)C3CC[C@]1(C)C4=CC(=O)O[C@H]1c1ccoc1 (some centres undefined)	4.12	20
COC(=O)c1c(OC)cc2c(c1C)Oc1c(Cl)c(OC(C)=O)c(Cl)c(C)c1C(=O)O2	-6.07	44
COC(=O)C[C@H]1C(C)(C)[C@@H](O)[C@@H]2CC3=C4CC(O)O[C@@H](c5ccoc5)[C@]4(C)CCC3[C@@]1(C)C2=O (some centres undefined)	-13.5	36
C/C=C(/C)C(=O)O[C@@H]1c2c(ccc3ccc(=O)oc23)OC(C)(C)[C@@H]1OC(C)=O	4.61	56
COC(=O)CC1C(C)(C)C(OC(C)=O)[C@@H]2[C@@H](OC(C)=O)[C@]34O[C@@]2(O)[C@]1(C)C3CC[C@]1(C)C4=CC(=O)O[C@H]1c1ccoc1 (some centres undefined)	-1.28	12
CC(=O)O[C@@H]1C[C@H]2C(C)(C)[C@@H](O)CC[C@]2(C)[C@H]2CC[C@@]3(C)[C@H](c4ccoc4)OC(=O)[C@H]4O[C@]43[C@@]21C	-6.19	108
CCCCCC/C=C\CCCCCCCc1cccc(O)c1C(=O)O	0.888	76
C/C(=C\CO)CCC[C@H](C)CCC[C@H](C)CCCC(C)C	5.74	72
CC1(C)CC[C@]2(C)CC[C@]3(C)C(=CC[C@@H]4[C@@]5(C)CC[C@H](O)C(C)(C)[C@@H]5CC[C@]43C)[C@@H]2C1	10.2	20
CO[C@H]1C=C[C@@]23c4cc5c(cc4CN(C[C@@H]2O)[C@H]3C1)OCO5	13.8	44
COc1ccc(-c2coc3cc(OC)cc(OC)c3c2=O)cc1	4.5	60
CC(C)CCC[C@@H](C)[C@H]1CC[C@H]2C3=CC[C@H]4C[C@@H](O)CC[C@]4(C)[C@H]3CC[C@]12C	4.86	56
Cn1c(=O)[nH]c2nc[nH]c2c1=O	-4.63	56
